Assay results as given in PubChem BioAssay (NCI).
About 83,000 compounds went through this panel and 20% of them were active in at least one assay; those are over-represented in the sample as a whole.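 How to read the values: 0–100, growth inhibition (40 = 60% inhibited); 0, no net growth; -100 to 0, cell death (-40 = 40% of starting cells died; -100 = all dead).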 Unmarked numbers belong to inactive results. The source made the active and inactive calls. Rule for the calls: active = growth percent below 10; inactive = the rest.

Assays:
Assay in all cases: NCI-60 one-dose screen, 48 h (100 = growth as untreated, 0 = no growth, -100 = all killed)
Settings in all cases: 10 µM unless noted
RPMI-8226 leukemia = test system: RPMI-8226 leukemia
OVCAR-8 ovarian = test system: OVCAR-8 ovarian
OVCAR-5 ovarian = test system: OVCAR-5 ovarian
OVCAR-4 ovarian = test system: OVCAR-4 ovarian
SK-OV-3 ovarian = test system: SK-OV-3 ovarian
IGROV1 ovarian = test system: IGROV1 ovarian
OVCAR-3 ovarian = test system: OVCAR-3 ovarian
HS 578T breast = test system: HS 578T breast
NCI/ADR-RES ovarian = test system: NCI/ADR-RES ovarian
T-47D breast = test system: T-47D breast

Compound	growth (RPMI-8226 leukemia)	growth (OVCAR-8 ovarian)	growth (OVCAR-5 ovarian)	growth (OVCAR-4 ovarian)	growth (SK-OV-3 ovarian)	growth (IGROV1 ovarian)	growth (OVCAR-3 ovarian)	growth (HS 578T breast)	growth (NCI/ADR-RES ovarian)	growth (T-47D breast)
O=C(Cn1ccnc1)NC(c1ccccc1)c1ccccc1	108%	102%	83.5%	105%	114%	106%	116%	102%	102%	101%
CCOC(=O)C(C(C)=O)c1nc2sc3cc(Cl)ccc3n2c(=N)c1C#N (stereo not given)	97.9%	80.9%	114%	77.9%	84.6%	84.3%	107%	28.8%	87.2%	77.9%
Cc1ccsc1/C=C/C1=NCCCN1C	100%	108%	111%	102%	103%	101%	108%	115%	107%	93.9%
CN(C)c1nc(-c2ccco2)n2nc(-c3ccco3)cc2n1	65.1%	92.8%	108%	80.1%	98.7%	72.4%	92.9%	78.1%	90.7%	38%
Cc1ccc2c(c1)O/C(=C\c1ccc([N+](=O)[O-])o1)C2=O	-34.4% (active)	-4.7% (active)	71.6%	5.62% (active)	91.1%	-17.3% (active)	-15% (active)	106%	78.5%	41.4%
Cc1cc(NC(=O)c2ccc(N)cc2)ccc1N=Nc1ccc2c(O)c(N=Nc3ccc(Cl)c(S(=O)(=O)O)c3)c(S(=O)(=O)O)cc2c1	65.6%	70.2%	92.2%	106%	88.6%	73%	85.9%	103%	76.1%	70.9%
Cc1ccc2c(c1)C(=O)/C(=C/c1ncc([N+](=O)[O-])n1C)O2	-12.4% (active)	-30.8% (active)	8.96% (active)	21.8%	0.948% (active)	-26.5% (active)	-46.9% (active)	-10.2% (active)	-3.98% (active)	90.3%
Cc1cc(C)n(C(=O)c2nn(-c3ccc(Cl)cc3)cc2O)n1	-0.413% (active)	26.3%	64.1%	67.7%	87.5%	25.3%	50.9%	7.1% (active)	22.6%	46.3%
CCN(CC)CCNc1ccc(Cl)cc1Cl	109%	98.2%	124%	117%	92.5%	110%	109%	108%	103%	98.6%
Cc1nc2c(O)cccc2cc1CO	113%	120%	92.7%	100%	110%	120%	112%	130%	96.1%	99.4%
COc1cc(OC)c2cc(C(=O)O)c(=O)oc2c1	43%	94.4%	106%	130%	99.9%	55.2%	102%	134%	112%	99.4%
O=C(/C=C/c1cccnc1)/C=C/c1cccnc1	-61.1% (active)	-25.2% (active)	-21.7% (active)	20.9%	31%	-89.3% (active)	-40.9% (active)	-16% (active)	32.2%	-2.05% (active)
O=C(C(=O)N1CCOCC1)c1ccc(OC2OC(CO)C(O)C(O)C2O)cc1 (stereo not given)	111%	100%	98.2%	116%	100%	117%	110%	125%	113%	96%
C=C(C)[C@@H]1C[C@H](O)Cc2cc(Cl)cc(Cl)c2N1	116%	99.6%	81.9%	103%	101%	105%	108%	100%	102%	99.3%
O=C(Nc1nc2ccccc2s1)c1cc(-c2ccc(F)cc2)n2nc(-c3ccccc3)cc2n1	50.9%	56.1%	64.7%	-24.7% (active)	35%	78%	20.3%	59.7%	61.8%	45.4%
C/C(=N/N=C(N)N)c1ccc(N)cc1	190%	111%	105%	100%	105%	-12.3% (active)	93.1%	73.3%	103%	94.7%
COC(=O)C[C@@H]1CC=CC(=O)/C1=C(O)/C=C/c1ccccc1	31.3%	10.6%	-83.8% (active)	-10.7% (active)	32.6%	-72.9% (active)	-92.5% (active)	12.5%	17.6%	-6.15% (active)
COc1ccc2[nH]c(-c3ccccc3)cc2c1	48.5%	103%	109%	81.3%	110%	100%	101%	105%	113%	72%
COc1ccccc1[C@H]1c2[nH]c3ccccc3c2C[C@H]2C(=O)N(CCCCCCC(=O)NO)CC(=O)N12	-1.71% (active)	36.9%	26.4%	58.1%	61.7%	41.1%	48.2%	53.6%	72.4%	18.2%
COC(=O)CCC1=C(CC(=O)OC)C(C)=N/C1=C\c1[nH]c(-c2ccc[nH]2)cc1OC	-42.3% (active)	9.85% (active)	65%	27.4%	64.6%	42.1%	17.4%	52.2%	17.5%	40.1%
Cc1nc(N)[nH]c(=O)c1C	83.7%	105%	98.3%	111%	99.4%	9.58% (active)	121%	183%	91%	83%
